{"source": "PubChem BioAssay AID1851", "about": "(National Center for Advancing Translational Sciences (NCATS), 2009)", "note": "Values joined by “and” are separate entries in the source; they are usually repeats but may differ in a detail not shown here. Equal values may be shown once. Among all 16,000 compounds or so, about 2,600 (16%) were called active. Roughly 20% stayed inconclusive and do not appear here. Calls follow the shape of the dose curve; as a rule, active = well fitted curve in the direction sought with a large enough effect; inconclusive = small, poorly fitted or top-dose-only effect, or effect the other way; inactive = no such curve, though single readings can be large or run the other way. Not all results are given here. Some structures have more than one record in an assay (separate samples or runs), and their calls can disagree. % is scaled to controls: 0 for no effect and ±100 for the full control effect."}
{"target": "Cytochrome P450 2D6 (Homo sapiens) (UniProt P10635)", "sequence (P10635 whole entry, looked up)": "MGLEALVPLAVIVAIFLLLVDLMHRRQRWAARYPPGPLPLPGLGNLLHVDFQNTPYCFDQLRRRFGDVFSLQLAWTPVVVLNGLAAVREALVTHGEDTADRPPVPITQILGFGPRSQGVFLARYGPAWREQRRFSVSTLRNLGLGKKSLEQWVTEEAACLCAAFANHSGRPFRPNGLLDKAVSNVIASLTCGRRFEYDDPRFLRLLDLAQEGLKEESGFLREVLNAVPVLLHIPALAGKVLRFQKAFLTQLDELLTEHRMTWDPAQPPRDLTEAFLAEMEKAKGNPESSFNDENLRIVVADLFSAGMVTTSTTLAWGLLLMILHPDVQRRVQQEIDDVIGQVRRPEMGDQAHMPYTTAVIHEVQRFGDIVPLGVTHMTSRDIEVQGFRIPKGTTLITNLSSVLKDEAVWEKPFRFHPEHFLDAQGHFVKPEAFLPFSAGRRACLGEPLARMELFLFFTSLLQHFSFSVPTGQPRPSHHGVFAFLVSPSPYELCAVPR", "experiment": "Cytochrome panel assay with activity outcomes", "conditions": "recombinant CYP, pro-luciferin dealkylation, luminescence, p450-cyp2d6; series mostly up to 57.1 µM"}
{"smiles": "N#Cc1c(-c2ccccc2)cc(C2CC2)nc1SCC(=O)c1cccs1", "AC50": "inactive"}
{"smiles": "CCN1CCN(S(=O)(=O)c2ccc(Cl)c(C(=O)Nc3nnc(CC(C)C)s3)c2)CC1", "AC50": "inactive"}
{"smiles": "CN(CC(=O)Nc1ccc(F)c(F)c1)S(=O)(=O)c1cccc2nsnc12", "AC50": "inactive"}
{"smiles": "C[N+](C)(C)c1ncnc2c1ncn2[C@@H]1CCCCO1", "activity, negative = inhibition": "-6.66% [at 11.4 µM] (inactive)"}
{"smiles": "C[C@]12CC3CC(N)(C1)C[C@@](C)(C3)C2", "AC50": "inactive and 316 nM (active)"}
{"smiles": "CS(=O)(=O)Nc1cccc(-c2nc(N3CCNCC3)c3ccccc3n2)c1", "AC50": "10 µM (active)"}
{"smiles": "O=C(Cn1cccc1C(=O)c1ccccc1)NCc1cccs1", "AC50": "5.01 µM (active)"}
{"smiles": "Cc1cnc(CNc2cc(-c3ccc(C(=O)N(C)C)cc3)ncn2)cn1", "AC50": "inactive"}
{"smiles": "N[C@H](CCC(=O)N[C@H](CSN=O)C(=O)NCC(=O)O)C(=O)O", "AC50": "inactive"}
{"smiles": "Cn1nc(-c2ccc(N3CCOCC3)c(NS(=O)(=O)c3ccc(Cl)cc3)c2)c2ccccc2c1=O", "AC50": "inactive"}
{"smiles": "CC(C)NC(=O)N1CCC2(CC1)CCN(C(=O)c1ccncc1)CC2", "AC50": "inactive"}
{"smiles": "CC(=O)Nc1ccc(S(=O)(=O)NCC2CCC(C(=O)NCCC(C)C)CC2)cc1", "note": "(stereo not drawn)", "AC50": "inactive"}
{"smiles": "Cn1c(=O)c2c(ncn2CC(COCc2ccccc2Cl)OCc2ccccc2Cl)n(C)c1=O", "note": "(stereo not drawn)", "AC50": "15.8 µM (active)"}
{"smiles": "Cc1ccc(S(=O)(=O)N2CCN(C(=O)c3ccccc3)C2C(C)C)cc1", "note": "(stereo not drawn)", "AC50": "14.1 µM (active)"}
{"smiles": "CNC[C@H](O)[C@H](O)[C@H](O)[C@H](O)CO", "AC50": "inactive"}
{"smiles": "Nc1nc(Cl)nc2c1ncn2[C@@H]1O[C@@H](CO)[C@@H](O)[C@H]1O", "AC50": "inactive"}
{"smiles": "COc1cc(/C=C(/C#N)c2nc3ccccc3[nH]2)ccc1OCC(=O)Nc1ccccc1C", "AC50": "inactive"}
{"smiles": "CN(C)CCOC(=O)[C@@H](c1ccccc1)C1(O)CCCC1", "activity, negative = inhibition": "-6.43% [at 25.6 µM] (inactive)"}
{"smiles": "S=C(NCc1ccccn1)Nc1cccc(Cl)c1", "AC50": "inactive"}
{"smiles": "Cc1ccccc1C(=O)N1CCN(c2ccc([N+](=O)[O-])c(N3CCOCC3)c2)CC1", "AC50": "inactive"}
{"smiles": "Nc1nc2c(ncn2COCCO)c(=O)[nH]1", "AC50": "inactive"}
{"smiles": "COc1ccc(C2C(C(=O)N3CCOCC3)c3ccccc3C(=O)N2c2ccc(OC)cc2)cc1", "note": "(stereo not drawn)", "AC50": "inactive"}
{"smiles": "C=CCn1c(SCc2ccc3c(c2)OCO3)nc2scc(-c3ccco3)c2c1=O", "AC50": "inactive"}
{"smiles": "COC(=O)CCC(=O)NNC(=O)CCCOc1ccc(Cl)cc1Cl", "AC50": "inactive"}
{"smiles": "Cc1cc(C)n(-c2nc(Nc3ccccc3C)nc(-n3nc(C)cc3C)n2)n1", "AC50": "inactive"}
{"smiles": "CCOC(=O)c1cc(NC(=O)c2ccc(C)cc2)c(=O)oc1-c1ccccc1", "AC50": "inactive"}
{"smiles": "CCCCCCCCCCCCCCCC(=O)C(F)(F)F", "AC50": "inactive"}
{"smiles": "CCNc1ncc2nc(-c3ccccc3)c(=O)n(CCC#N)c2n1", "AC50": "0.501 µM (active)"}
{"smiles": "CCOc1ccc(N2C(=O)CN=C2Nc2ccccc2F)cc1", "AC50": "inactive"}
{"smiles": "Cc1ccc([N+](=O)[O-])cc1NC(=S)NC(=O)C(C)(C)C", "AC50": "inactive"}
{"smiles": "COc1ccc(NC(=O)c2ncn[nH]2)cc1", "AC50": "inactive"}
{"smiles": "COc1ccc(C(=O)Nc2cccc(OC(=O)c3ccc(C)c(C)c3)c2)cc1", "AC50": "inactive"}
{"smiles": "CCOC(=O)c1ccc(OC(=O)CCCCCN=C(N)N)cc1", "AC50": "0.316 µM (active)"}
{"smiles": "CCNc1ncc2nc(CCc3ccccc3)c(=O)n(-c3ccccc3)c2n1", "AC50": "0.1 µM (active)"}
{"smiles": "CCOC(=O)C1=C(C)C(c2ccccc2OC)NC(=S)N1", "note": "(stereo not drawn)", "AC50": "inactive"}
{"smiles": "CCOC(=O)c1cnn(-c2nc(-c3cccc(F)c3)cs2)c1C(F)(F)F", "AC50": "inactive"}
{"smiles": "CC(=O)N1CCN(c2ccc(NC(=O)c3ccc(C)cc3)cc2)CC1", "AC50": "inactive"}
{"smiles": "Cc1ccc(S(=O)(=O)N2CCN(C(=O)CN3CCN(C)CC3)C2)cc1", "AC50": "inactive"}
{"smiles": "C=CCNC(=S)N/N=C/c1ccc(OCc2ccccc2)cc1", "AC50": "inactive"}
{"smiles": "O=C(CNC1CCCCCC1)Nc1ccccc1N1CCCCC1", "AC50": "1.41 µM (active)"}
{"smiles": "C[C@H]1O[C@@H](CC(=O)O)Cc2c1c(O)c1c(O)cc(-c3cc(=O)c4c(=O)c5c(c(=O)c=4c3=O)C[C@H](CC(=O)O)O[C@@H]5C)c(O)c1c2O", "activity, negative = inhibition": "-3.88% [at 11.4 µM] (inactive)"}
{"smiles": "CCCCNS(=O)(=O)c1ccc(OC)c(Cl)c1Cl", "AC50": "inactive"}
{"smiles": "O=C(NCC(c1cccs1)N1CCOCC1)c1ccco1", "note": "(stereo not drawn)", "AC50": "inactive"}
{"smiles": "COc1cc(C2C(=O)N(C3CCCC3)CC(=O)N2Cc2ccco2)ccc1OC(C)C", "note": "(stereo not drawn)", "AC50": "inactive"}
{"smiles": "Cc1ccccc1NC(=S)NC(=O)c1cc(-c2ccccc2)nc2ccccc12", "AC50": "inactive"}
{"smiles": "CCOC(=O)CSc1cc(CS(=O)c2ccc(Cl)cc2)nc(-c2ccccc2)n1", "note": "(stereo not drawn)", "AC50": "14.1 µM (active)"}
{"smiles": "Cc1nc2cnc(N3CCNCC3)nc2n(-c2ccccc2)c1=O", "AC50": "inactive"}
{"smiles": "Cc1nnc(NS(=O)(=O)c2ccc(N)cc2)s1", "AC50": "inactive"}
{"smiles": "CCOC(=O)c1c(-c2ccccc2)nc2ccccn12", "AC50": "inactive"}
{"smiles": "COC(=O)/C=C\\c1cc(O)ccc1O", "AC50": "inactive"}
{"smiles": "Cc1c(Nc2cc(N3CCCC(C)C3)c3nonc3c2[N+](=O)[O-])c(=O)n(-c2ccccc2)n1C", "note": "(stereo not drawn)", "AC50": "inactive"}
{"smiles": "N#Cc1cccc(NC(=O)N2CCCC3(CCN(C(=O)c4csnn4)CC3)C2)c1", "AC50": "inactive"}
{"smiles": "C[C@@](N)(Cc1ccc(O)c(O)c1)C(=O)O", "AC50": "inactive"}
{"smiles": "O=C(CN1CCN(C2CCCCC2)CC1)NCCC1=CCCCC1", "AC50": "15.8 µM (active)"}
{"smiles": "Cc1cc(N2CCN(C)CC2)nc2ccc(NC(=O)CCC(=O)NCc3ccco3)cc12", "AC50": "inactive"}
{"smiles": "C=CCNc1nc(Cl)nc(Nc2ccc(OC)cc2)n1", "AC50": "inactive"}
{"smiles": "c1nc(NCCN2CCOCC2)c2cc(-c3ccoc3)ccc2n1", "AC50": "2 µM (active)"}
{"smiles": "Cc1cc(OCC(F)(F)C(F)(F)C(F)(F)C(F)(F)C(F)(F)C(F)F)nc(N)n1", "AC50": "inactive"}
{"smiles": "CNc1oc(C)nc1S(=O)(=O)c1ccc(C)cc1", "AC50": "inactive"}
{"smiles": "CC(=O)NC1C(OCCOc2ccc(Cl)cc2Cl)OC(COC(C)=O)C(OC(C)=O)C1OC(C)=O", "note": "(stereo not drawn)", "AC50": "inactive"}
{"smiles": "CC(C)Nc1cc(C(F)(F)F)nc(-c2ccccn2)n1", "AC50": "inactive"}
{"smiles": "CN1CCc2c(c3ccccc3n2Cc2ccccc2)C1", "AC50": "3.16 µM (active)"}
{"smiles": "CN1CCCN(C2C3CC4CC(C3)CC2C4)CC1", "note": "(stereo not drawn)", "AC50": "inactive"}
